These results are taken from PubChem BioAssay AID652067 (The Scripps Research Institute Molecular Screening Center, 2013).

The campaign covered roughly 370,000 compounds. About 5,400 (1.5%) were called active. The full list was thinned out, with actives kept by preference. Values without a mark were called inactive.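 Rule for the calls: active = activation above the mean of all tested compounds plus 3 SD (cut at about 5.5% in these data); inactive = the rest.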

This experiment concerns DAF-12 nuclear receptor (Haemonchus contortus). Put plainly: hcDAF-12 driven luciferase reporter activation – cell-based, luminescence, HEK293, lit1-tk-luc reporter, primary screen (AID 652067).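 Note: 100% = response to 3 µM Δ7-dafachronic acid high control.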 Conditions: HEK293 hcDAF-12 lit1-tk-luc reporter, at 6.8 µM, active compounds read high, 0% DMSO, 100% Δ7-dafachronic acid. For orientation: In a reporter assay the amount or activity of a reporter protein is the signal.
For the compound `CN(C)CCNC(=O)c1[nH]nc2c1CCc1ccccc1-2`, the activation was 6.06% (active).

On to `CC1CC(C)CN(C/C=C/c2ccccc2[N+](=O)[O-])C1` (stereo unspecified), for which the activation is 6% (active).

Regarding `C=CCn1c(=NC(=O)c2ccc(S(=O)(=O)N3CCCC3)cc2)sc2cc(NC(C)=O)ccc21`, the activation was -1.46%.

For `O=C(COc1cccc2c1CCNC2=O)NC1CCCCC1`, the activation is 0.88%.

`COc1ccc(C(=O)NN2C(=O)C3C(c4ccccc4)C=CC(c4ccccc4)C3C2=O)cc1` (stereo unspecified): the activation was 0.07%.

As to `CCOc1ccc(/C(O)=C2\C(=O)C(=O)N(c3ccc(OC)cc3)C2c2ccccc2[N+](=O)[O-])cc1` (stereo unspecified), the activation was 6.27% (active).

Regarding `CC(C)C(=O)Nc1c(C(=O)c2ccc(F)cc2)oc2ccccc12`, the activation is -1.93%.

Turning to `Cn1c(SCC(=O)N/N=C/c2ccc(O)c(O)c2)nc2ccccc21`, the activation was 0.79%.

Regarding `Brc1ccc(COCCc2cn(Cc3ccccc3)c3ccccc23)cc1`, the activation is -0.22%.

In the case of `Cc1ccc(SCCSc2ncccn2)cc1`, the activation was 7.62% (active).

For `COc1ccc(S[C@]2(C(=O)N(C)C)CC(=O)N(c3ccc(OC)cc3)[C@@H]2c2ccc(OC)cc2)cc1`, the activation was -2.06%.

Take `CC(C)(C)N1CC(c2nc3ccccc3n2Cc2ccc(F)cc2)CC1=O` (stereo unspecified): the activation is 0.33%.

For `Cc1cccc(/C(N)=N/OC(=O)c2ccccc2Cl)c1`, the activation is 10.8% (active).

For `COc1ccc([C@H]2OC(=O)C[C@H]2C(=O)N2CCN(c3ccccc3F)CC2)cc1OC`, the activation was -0.81%.

As for `Nc1nonc1-n1nnc(C(=O)N/N=C/c2ccc(Cl)cc2)c1-c1ccc2c(c1)OCO2`, the activation was 0.66%.

For `COc1cccc(C2c3[nH]c4ccccc4c3CCN2Cc2cccc(C)n2)c1` (stereo unspecified), the activation is 3.77%.

Regarding `COc1cccc(CC(=O)N2CCN(C(=O)C(=O)c3cccc(C(F)(F)F)c3)CC2)c1`, the activation was 1.16%.

For the compound `O=S1(=O)c2c(cccc2N2CCCCC2)O[C@H](COCc2ccccc2)CN1C1CC1`, the activation was -2.09%.

In the case of `O=C(N[C@H](C(=O)N1CCC[C@H]1C(=O)NCCc1ccccc1Cl)c1ccccc1)c1ccccc1`, the activation was -0.38%.

As for `CC1CC(C)CN(CCCNC(=O)c2csc3c2CCCCC3)C1` (stereo unspecified), the activation was 0.75%.

On to `Cc1cc(Br)cn2c(Cc3ccccc3C(F)(F)F)c(-c3ccc(C#N)cc3)nc12`, for which the activation is 0.68%.

`CCN(CC)C(=O)CC[C@H]1CC[C@]2(CCCN(Cc3ccc(Cl)cc3)C2)O1`: the activation was -0.52%.

`COc1ccc2c(CC(=O)OCC(=O)Nc3ccccc3[N+](=O)[O-])coc2c1`: the activation is 0.19%.

As to `Cc1cccnc1NC(=O)Cn1c(=O)oc2ccccc21`, the activation was 6.75% (active).

As for `Cc1ccnc(-n2sc3ccccc3c2=O)n1`, the activation was 4.36%.

With `CCOC(=O)c1c(NC(=S)SC)sc(C(=O)N2CCc3ccccc3C2)c1C`, the activation is -0.42%.

On to `C[C@H]1[C@H](NC(=O)c2cccc(N(C)C)c2)CC[C@@]23CCCN2C(=O)CCC[C@@H]13`, for which the activation was -1.72%.

For `CCOC(=O)C1(Cc2ccccc2)CCN(Cc2cn(C(C)=O)c3ccccc23)CC1`, the activation was 4.1%.

Consider `CC[C@H](NC(=O)[C@H](Cc1ccccc1)NC(=O)[C@H]1O[C@@H](n2cnc3c(=O)[nH]c(N)nc32)[C@H](O)[C@@H]1O)c1ccccc1`, for which the activation was -0.3%.

As for `Cc1cccc(C)c1NC(=O)C(c1cccc2ccccc12)n1c(=O)c(-c2ccco2)nc2ccccc21` (stereo unspecified), the activation is 2.42%.

For the compound `O=c1c2c(nc3n1CCCCC3)sc1c(O)cccc12`, the activation was 5.87% (active).

For the compound `COC(=O)Cc1nnn2c1[C@H](C)[C@H](c1ccccc1Br)OCC2`, the activation is -1.44%.

Regarding `Cc1nn2c(c1-c1ccccc1)N=C(c1ccco1)CC2c1ccccc1` (stereo unspecified), the activation is -0.56%.

`COc1ccc(C(=O)CSc2nnc(-c3cnccn3)n2-c2ccc(C)cc2)cc1`: the activation is -3.92%.

In the case of `CC(CCc1ccccc1)NCC(O)c1cccc([N+](=O)[O-])c1` (stereo unspecified), the activation is -0.61%.

On to `COc1ccc(N2CCN(C(=O)CCc3nc(-c4ccc(C)cc4)no3)CC2)cc1`, for which the activation was -1.97%.

`N#Cc1c(NC(=O)c2ccc(N3CCOCC3)c([N+](=O)[O-])c2)sc2c1CCCC2`: the activation is -0.5%.

Turning to `COc1ccc(-c2cc3n(n2)CCc2nc4ccccc4n2-3)cc1`, the activation was 2.18%.

For the compound `COc1ccc(C(=O)C[n+]2ccc(N)c(C)c2C)cc1`, the activation is -1.41%.

`O=C(c1cnn(-c2ccc(Cl)cc2)c1)c1ccccc1O`: the activation was 6.75% (active).

For `CC(=NNC(N)=O)c1ccc(Cl)c(-n2cccc2)c1`, the activation is 0.37%.

For the compound `Cn1cccc1C(=O)N1CCc2ccccc2C1`, the activation is 0.07%.

In the case of `Cc1cccc(NC(=O)/C=C/c2ccc3c(c2)OCO3)n1`, the activation was 5.86% (active).

Turning to `COc1ccc(C2CC(c3cccs3)=NN2C(=O)COC(=O)c2cc3ccccc3cc2O)cc1OC` (stereo unspecified), the activation was -1%.

On to `CC(NC(=O)C(=O)N/N=C/c1ccc(Cl)cc1)c1ccccc1` (stereo unspecified), for which the activation is -1.03%.

On to `O=C(CSc1nnc(-c2c[nH]c3ccccc23)o1)c1ccccc1`, for which the activation was -0.49%.

As for `CC(=O)Nc1nc2ncccn2c1-c1ccc(C(F)(F)F)cc1`, the activation is -1.9%.

Consider `CCCC1CCC2(CCCN2CCOC(=O)NCc2ccccc2)CC1` (stereo unspecified), for which the activation was -0.18%.

With `O=C(NCc1cccs1)C1CCN(S(=O)(=O)c2ccccc2[N+](=O)[O-])CC1`, the activation is -1.15%.

With `CCCN1C(=O)c2[nH]nc(-c3ccccc3)c2C1c1ccccc1` (stereo unspecified), the activation was -1.32%.

As for `CC(=O)Nc1ccc(-c2nc3ccccc3o2)cc1`, the activation is 6.08% (active).

For `COC(=O)[C@]12C[C@H](CC(=O)NCc3cccc4ccccc34)C(=O)N(CCc3ccc(OC)c(OC)c3)C1=C[C@H](C1CCCC1)O[C@@H]2C`, the activation is -3.52%.

For `COCc1[nH]nc2c1C(c1ccccc1)N(c1ccccc1)C2=O` (stereo unspecified), the activation was -0.15%.

Turning to `CC(CNC(=O)c1ccc(Br)o1)NC(=O)c1ccc(Br)o1` (stereo unspecified), the activation was -0.92%.

As for `CN(C)c1ccnc(Nc2ccc(F)cc2)c1C#N`, the activation was 1%.

Regarding `O=C(O)CN1c2cccc3cccc(c23)S1(=O)=O`, the activation was 7.97% (active).

In the case of `C/C(=N\NC(=S)NCc1ccccc1)c1ccc(Cl)cc1`, the activation was -0.65%.

Regarding `COC(=O)C1(C)NC(c2ccccc2OC)C2C(=O)N(c3ccccc3)C(=O)C21` (stereo unspecified), the activation was -2.14%.

Regarding `Cc1ccc(Cc2c(-c3ccc(Cl)cc3)nc3c4ccccc4ccn23)cc1`, the activation was 3.04%.

In the case of `CCc1ccccc1NC(=O)c1ccc2c(c1)CCN2S(C)(=O)=O`, the activation is -0.87%.

As for `N#Cc1ccc(OCCCN2CCC(C(O)(c3ccccc3)c3ccccc3)CC2)c(F)c1`, the activation was -0.43%.

In the case of `Cc1ccc(NC(=O)CNCc2ccccn2)cc1S(=O)(=O)N(C)C`, the activation was 0.26%.

On to `CCn1cc(CN2CCN(CC(C)(C)C)C(CCO)C2)c2ccccc21` (stereo unspecified), for which the activation was 7.54% (active).

With `CCS(=O)(=O)c1ccc(-c2cccc(NC(=O)c3ccc(Br)o3)c2)nn1`, the activation was 1.53%.

As to `O=C(CSCc1ccccc1)N1CCc2ccccc21`, the activation is 6.78% (active).

As to `CCNc1nc(-c2cc3ccccc3o2)cs1`, the activation is 6.62% (active).

Regarding `O=C(O)c1ccccc1CSc1nc2ccccc2s1`, the activation was 8.09% (active).

`O=C(CN1CCCCC1)NC(=O)Nc1ccccc1F`: the activation was 7.05% (active).

As to `O=S1(=O)c2c(cccc2N2CCSCC2)Oc2ccccc2CN1Cc1cn(Cc2ccc(F)cc2)nn1`, the activation was -2.88%.

Take `Fc1ccc2nc(COCc3nc4ccc(F)cc4[nH]3)[nH]c2c1`: the activation is -1.16%.

For `COC(=O)c1cc2c(c3c4ccccc4n(S(=O)(=O)c4cccc(C)c4)c13)C(=O)N(Cc1ccccc1)C2`, the activation is 1.43%.

On to `Cc1c(C(N)=O)sc2ncn(CCOc3ccccc3)c(=O)c12`, for which the activation was -0.81%.

Turning to `C=CCN1C(=O)[C@@H](CC(=O)NCCCCc2ccccc2)[C@]2(C(=O)OCC)CCCCC/C=C/12`, the activation is -0.4%.

For `COC(=O)[C@]12C[C@H](CC(=O)NCc3ccccc3)C(=O)N(CCC3=CCCCC3)C1=C[C@H](C(C)(C)C)O[C@@H]2C`, the activation was 0.06%.

On to `CN(C)c1nc(N)nc(CSc2ccccn2)n1`, for which the activation is 0.13%.

For `CC(C)c1cc(C(=O)O)on1`, the activation is -0.85%.

On to `COC(=O)[C@]12C[C@H](CC(=O)NCc3ccccc3)C(=O)N(Cc3ccccc3)C1=C[C@H](COCc1ccccc1)O[C@@H]2C`, for which the activation is -1.28%.

Regarding `COC(=O)C1=C(C(=O)OC)C2C=C(C(C)C)C1C(=O)C2(C)O` (stereo unspecified), the activation is -1.42%.

As for `Cc1cc(C)nc(NC(=S)N2CCN(c3ccc(C(F)(F)F)cn3)CC2)c1`, the activation is -1.92%.

Turning to `O=S(=O)(c1cccs1)N1CCCc2nc(-c3ccc(Br)cc3)ccc21`, the activation is -0.17%.

On to `CC(CCN1CCC(C(O)(c2ccccc2)c2ccccc2)CC1)Oc1ccc(C(F)(F)F)cc1` (stereo unspecified), for which the activation is -0.22%.

Take `CN1[C@H](Cc2ccccc2)COc2cccc(N3CCSCC3)c2S1(=O)=O`: the activation was 3.54%.

With `COc1ccc(C2=NOC(COC(=O)c3ccc4ccccc4n3)C2)cc1` (stereo unspecified), the activation was 7.15% (active).

Consider `COC(=O)C1CN(CCc2ccccc2)CCS(=O)(=O)N1Cc1cccc(Cl)c1` (stereo unspecified), for which the activation is -1.52%.

As for `CCCn1c(C)cc(C(=O)COC(=O)c2c(C)nn(-c3ccccc3)c2C)c1C`, the activation is -1.95%.

`C=CCn1c(SCC(N)=O)nnc1-c1ccccc1OC`: the activation was -0.44%.
